Experimental data as given in the antibiotic and cytotoxicity screens of Wong et al. (2023).
The whole screen tested about 39,000 compounds, of which about 1,500 (3.8%) were called active. The list comes from a sample in which actives are over-represented; it also holds similar structures and randomly drawn compounds.

Tested on: HSkMC (human skeletal muscle cells)
Test: cytotoxicity call (relative viability < 0.9)
Settings: 10 µM

Structure (SMILES)	cytotoxicity call
CN1CCN(C(=O)C[C@H]2C[C@@H]3c4cc(NS(=O)(=O)c5ccc(F)cc5)ccc4O[C@@H]3[C@@H](CO)O2)CC1	inactive
Cc1ccc(S(=O)(=O)NC2=NCN(CCN3CCOCC3)CN2)cc1	inactive
C=CC[C@H](CC(=O)N(CCO)Cc1ccccc1)C(=O)N[C@H](COC(=O)[C@@H](CC=C)CC(=O)OC(C)(C)C)Cc1c[nH]c2ccccc12	inactive
C[C@H]1CN([C@@H](C)CO)C(=O)c2cccc(NS(=O)(=O)c3ccc(F)cc3)c2O[C@H]1CN(C)C(=O)Nc1ccc(C(F)(F)F)cc1	inactive
CC(C)NC(=O)N(C)C[C@H]1Oc2c(NS(=O)(=O)c3ccc(Cl)cc3)cccc2C(=O)N([C@H](C)CO)C[C@@H]1C	inactive
COc1ccc(NC(=O)Nc2ccc3c(c2)C(=O)N([C@@H](C)CO)C[C@@H](C)[C@@H](CN(C)Cc2ccc(-c4ccccc4)cc2)O3)cc1	inactive
COc1ccc(CC2c3cc(OC)c(OC)cc3CC[N+]2(C)CCC(=O)OCCCCCOC(=O)CC[N+]2(C)CCc3cc(OC)c(OC)cc3C2Cc2ccc(OC)c(OC)c2)cc1OC.O=S(=O)([O-])c1ccccc1.O=S(=O)([O-])c1ccccc1 (configuration not stated)	inactive
Cc1nc2cc(C)c(C)cc2s1	inactive
COc1ccc(NC(=O)Nc2ccc3c(c2)C(=O)N([C@@H](C)CO)C[C@H](C)[C@H](CN(C)Cc2ccc4c(c2)OCO4)OCCCC[C@H](C)O3)cc1	active
Cn1c(Nc2ccc(C(F)(F)F)cc2)nc2cc(Oc3ccnc(-c4ncc(C(F)(F)F)[nH]4)c3)ccc21	active
Cc1ccc2c(c1)c1nc3ccccc3nc1n2Cc1ccccc1	inactive
C[C@H](CO)N1C[C@H](C)[C@@H](CN(C)S(=O)(=O)c2cccs2)OCCCC[C@H](C)Oc2ccc(NS(=O)(=O)c3ccc(Cl)cc3)cc2C1=O	inactive
CC(C)C#Cc1cnc2c(c1)C(=O)N([C@@H](C)CO)C[C@@H](C)[C@@H](CN(C)S(=O)(=O)c1cn(C)cn1)O2	inactive
CC(C)(C)S(=O)N1Cc2cc(C(=O)NCc3ccc4c(c3)OCO4)nc(-c3cccc(C#CCC4CCCC4)c3)c2[C@H]1CCO (some centres not stated)	inactive
Cc1noc(C)c1S(=O)(=O)Nc1ccc2c(c1)CC(=O)N([C@@H](C)CO)C[C@H](C)[C@@H](CN(C)Cc1ccc(-c3ccccc3)cc1)O2	inactive
COCC(=O)Nc1ccc2c(c1)OC[C@@H](C)N(Cc1ccccc1OC)C[C@@H](C)[C@H](OC)CN(C)C2=O	inactive
C[C@H]1CCCCO[C@H](CN(C)CC2CCCCC2)[C@@H](C)CN([C@@H](C)CO)C(=O)c2cc(NC(=O)Nc3cccc4ccccc34)ccc2O1	active
CO[C@H]1CN(C)C(=O)c2cc(NS(=O)(=O)CC(F)(F)F)ccc2OC[C@@H](C)N(Cc2ccccn2)C[C@H]1C	inactive
C[C@@H]1CCCCO[C@H](CN(C)Cc2ccc3c(c2)OCO3)[C@@H](C)CN([C@@H](C)CO)C(=O)c2cc(NC(=O)Nc3ccc(C(F)(F)F)cc3)ccc2O1	active
C[C@H]1CN([C@@H](C)CO)C(=O)Cc2cc(NC(=O)Nc3cccc4ccccc34)ccc2O[C@H]1CN(C)C(=O)Nc1cccc2ccccc12	inactive
COC(=O)c1c(CC[C@@H](CO)NC(=O)N[C@H](Cn2cc(Cc3ccccc3)nn2)C(C)C)oc(C(C)=O)c1C(=O)OC	inactive
Cc1noc(C)c1S(=O)(=O)Nc1ccc2c(c1)CC(=O)N([C@H](C)CO)C[C@H](C)[C@@H](CN(C)S(C)(=O)=O)O2	inactive
COc1ccc(C#Cc2ccc3c(c2)O[C@@H](CN(C)C(C)=O)[C@@H](C)CN([C@H](C)CO)S3(=O)=O)cc1	inactive

Structure (SMILES)	cytotoxicity call
CCOC(=O)C1CCN(S(=O)(=O)c2c(C)n(C)c(=O)n(C)c2=O)CC1	inactive
CO[C@H]1O[C@H](CO)[C@@H](OC(=O)Nc2ccc3c(c2)OCO3)[C@H](OC(=O)Nc2ccc3c(c2)OCO3)[C@@H]1OC(=O)Nc1ccc2c(c1)OCO2	inactive
CN(C)Cc1cn(CC[C@H]2CC[C@@H](NC(=O)Cc3cccnc3)[C@H](CO)O2)nn1	inactive
C=CC[C@@H](CC(=O)N(CCO)Cc1ccccc1)C(=O)N[C@H](COC(=O)[C@@H](CC=C)CC(=O)OC(C)(C)C)Cc1c[nH]c2ccccc12	inactive
CO[C@@H]1CN(C)C(=O)c2cc(NS(C)(=O)=O)ccc2OC[C@@H](C)N(C(=O)CN(C)C)C[C@@H]1C	inactive
C[C@@H]1CN([C@H](C)CO)C(=O)Cc2cc(NC(=O)Nc3ccccc3)ccc2O[C@@H]1CN(C)Cc1ccc(C(F)(F)F)cc1	active
CC(=O)Oc1ccccc1C(=O)Nc1ccccc1	inactive
COc1ccc(S(=O)(=O)N(C)C[C@@H]2OCc3cn(nn3)CCCC(=O)N([C@@H](C)CO)C[C@H]2C)cc1	inactive
C[C@@H]1CN([C@H](C)CO)C(=O)c2c(c3ccccc3n2C)-c2ccccc2CO[C@H]1CN(C)Cc1cccc(C(F)(F)F)c1	inactive
O=C(C[C@H]1C[C@@H]2c3cc(NC(=O)Nc4ccc(C(F)(F)F)cc4)ccc3O[C@@H]2[C@H](CO)O1)NCc1ccc(Cl)cc1	inactive
CCOC(=O)c1c(CN2CCN(CCOCCO)CC2)n(-c2ccccc2)c2cc(Br)c(O)cc12	inactive
Cc1cn(-c2cc(NC(=O)c3ccc(C)c(Nc4nccc(-c5cccnc5)n4)c3)cc(C(F)(F)F)c2)cn1	active
C[C@@H]1CN([C@@H](C)CO)S(=O)(=O)c2ccc(C#CC3(O)CCCC3)cc2O[C@H]1CN(C)C(=O)Nc1ccccc1	inactive
C[C@H]1CN([C@@H](C)CO)C(=O)c2c(c3ccccc3n2C)-c2ccccc2CO[C@H]1CN(C)C(=O)Nc1ccccc1	inactive
C[C@@H]1CN([C@@H](C)CO)C(=O)c2cc(NC(=O)Nc3ccc(F)cc3)ccc2O[C@@H](C)CCCCO[C@H]1CN(C)C(=O)Cc1ccccc1	inactive
Cc1ccc(S(=O)(=O)N(C)C[C@@H]2OCCCC[C@@H](C)Oc3ccc(NC(=O)CCC(F)(F)F)cc3C(=O)N([C@@H](C)CO)C[C@H]2C)cc1	inactive
CC(C)NC(=O)N(C)C[C@@H]1Oc2ccc(NS(=O)(=O)c3ccccc3)cc2CC(=O)N([C@@H](C)CO)C[C@@H]1C	inactive
C[C@H]1CN([C@@H](C)CO)C(=O)c2cccc(NC(=O)NC3CCCCC3)c2O[C@@H]1CN(C)C(=O)Nc1ccc(C(F)(F)F)cc1	inactive
Cc1cc(C)c(N(Cc2ccccc2)S(=O)(=O)c2ccc(OCCNC(=O)c3cc4ccccc4o3)cc2)c(C(=O)NO)c1	active
C[C@H]1CN([C@@H](C)CO)C(=O)c2cc(NS(=O)(=O)c3ccc(Cl)cc3)ccc2O[C@H]1CN(C)Cc1ccc(-c2ccccc2)cc1	inactive
Cc1ccc(S(=O)(=O)N(C)C[C@H]2Oc3ccc(NC(=O)CCCN(C)C)cc3CC(=O)N([C@H](C)CO)C[C@@H]2C)cc1	inactive
C[C@H]1CN([C@@H](C)CO)C(=O)c2cc(-c3ccc(C(=O)N(C)C)cc3)cnc2O[C@@H]1CN(C)C(=O)c1ccncc1	inactive
CN1CCN(S(C)(=O)=O)CC1	inactive

Structure (SMILES)	cytotoxicity call
CCN1C(=O)S[C@@H](CC(=O)O)C1=O	inactive
C[C@H]1CN([C@@H](C)CO)C(=O)Cc2cc(NC(=O)Nc3ccc4c(c3)OCO4)ccc2O[C@@H]1CN(C)Cc1ccc(-c2ccccc2)cc1	inactive
C[C@@H]1CCCCO[C@H](CN(C)C(=O)CCC(F)(F)F)[C@H](C)CN([C@@H](C)CO)C(=O)c2cc(NC(=O)Nc3ccc4c(c3)OCO4)ccc2O1	inactive
CC(C)NC(=O)Nc1ccc2c(c1)C(=O)N([C@@H](C)CO)C[C@@H](C)[C@H](CN(C)Cc1ccc(Cl)c(Cl)c1)OCCCC[C@@H](C)O2	inactive
C[C@@H]1CN([C@H](C)CO)C(=O)c2cccc(NC(=O)CCCCCC(=O)Nc3ccccc3N)c2O[C@H]1CN(C)CC1CCCCC1	inactive
O=C(C[C@H]1C[C@H]2c3cc(NC(=O)NC4CCCC4)ccc3O[C@H]2[C@@H](CO)O1)NCc1ccc(-c2ccccc2)cc1	inactive
C[C@@H]1CN([C@H](C)CO)C(=O)c2cc(NC(=O)Nc3ccc(C(F)(F)F)cc3)ccc2O[C@@H](C)CCCCO[C@H]1CN(C)Cc1ccc(C(F)(F)F)cc1	active
C[C@H]1CN([C@@H](C)CO)C(=O)c2cc(NC(=O)Nc3ccc4c(c3)OCO4)ccc2O[C@H]1CN(C)S(=O)(=O)c1cn(C)cn1	inactive
COCC#Cc1ccc2c(c1)O[C@@H](CN(C)C(=O)C1CCOCC1)[C@H](C)CN([C@H](C)CO)S2(=O)=O	inactive
C[C@@H]1CCCCO[C@@H](CN(C)Cc2ccccc2)[C@H](C)CN([C@@H](C)CO)C(=O)c2cc(NC(=O)c3ccncc3)ccc2O1	inactive
C[C@H](CO)N1C[C@H](C)[C@H](CN(C)C(=O)CN2CCOCC2)Oc2ncc(C#C[C@@H](C)O)cc2C1=O	inactive
C[C@@H]1CN([C@H](C)CO)C(=O)c2cc(NC(=O)Nc3ccc(C(F)(F)F)cc3)ccc2O[C@@H](C)CCCCO[C@H]1CN(C)S(=O)(=O)c1cn(C)cn1	inactive
COc1ccc(S(=O)(=O)N(C)C[C@H]2Oc3ncc(-c4ccncc4)cc3C(=O)N([C@@H](C)CO)C[C@@H]2C)cc1	inactive
Cc1nc2c(=O)n(C)c(=O)n(C)c2nc1Cl	active
C[C@@H]1CN([C@H](C)CO)C(=O)c2cc(NC(=O)Nc3ccc(C(F)(F)F)cc3)ccc2O[C@H]1CN(C)S(=O)(=O)c1ccc(Cl)cc1	inactive
C[C@@H]1CN([C@H](C)CO)C(=O)Cc2cc(NC(=O)Nc3ccccc3)ccc2O[C@H]1CN(C)Cc1ccc(-c2ccccc2)cc1	inactive
C[C@@H]1CCCCO[C@H](CN(C)CC2CCCCC2)[C@@H](C)CN([C@H](C)CO)C(=O)c2cc(NC(=O)Nc3cccc4ccccc34)ccc2O1	active
Cc1cccc2ccccc12	inactive
Nc1ncnc2c1c(I)cn2[C@H]1O[C@@H](CO)[C@@H](O)[C@@H]1O	inactive
CCCC#Cc1cnc2c(c1)C(=O)N([C@H](C)CO)C[C@H](C)[C@H](CN(C)C(=O)c1ccc3c(c1)OCO3)O2	inactive
CN(C)c1ccc2nc3ccc(N(C)C)cc3[s+]c2c1.O.[Cl-]	active
